Experimental findings from PubChem BioAssay (EPA / NIEHS) are described below.

Assay [1] concerns the target human RAR-related Orphan Receptor gamma (RORg), RORC (gene 6097) (UniProt P51449). Kind of assay: ATG_RORg_TRANS: Attagene TRANS-FACTORIAL HepG2 Assay for human RAR-related Orphan Receptor gamma (RORg) (AID 2283011; active = hit-call score of the fitted dose curve at least 0.9, where 1 is the maximum). The method in brief: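 Reporter transcripts from a transfected RORg-GAL4 chimera in HepG2 cells were quantified 24 h after dosing by RT-PCR, 6-FAM labelling, HpaI digestion and capillary electrophoresis; increases over DMSO baseline were fitted.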

The target in assay [2] is Retinoic acid receptor RXR-alpha (Homo sapiens) (UniProt P19793). Kind of assay: ATG_RXRa_TRANS: Attagene TRANS-FACTORIAL HepG2 Assay for human Retinoid X Receptor alpha (RXRa) (AID 2283012; active = hit-call score of the fitted dose curve at least 0.9, where 1 is the maximum). The method in brief:
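Cells (HepG2) carried transiently transfected GAL4-responsive reporter units. Following a 24 h chemical incubation, reporter mRNA induction was read via RT-PCR fragment analysis; DMSO served as negative control and baseline.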

Read-out in assay [3]: E-selectin (Homo sapiens) (UniProt P16581)
Kind of assay: BSK_3C_Eselectin: BioMAP Diversity Plus: 3C Assay for Eselectin Biomarker Activity (AID 2283015).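 For outcome: cell surface E-selectin protein quantified by ELISA 24 h after dosing.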 The conditions noted are these: primary human endothelial cells (HUVEC); actives raise or lower the signal. In short, it runs like this: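 E-selectin ELISA readout, fitted bidirectionally relative to DMSO, taken 24 h post-dosing in HUVEC cultures of the 3C system. Overt cytotoxicity tracked with sulforhodamine B staining of parallel wells.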

Read-out in assay [4]: Interleukin-1 alpha (IL1a), IL1A (gene 3552)
Kind of assay: BSK_BE3C_IL1a: BioMAP Diversity Plus: BE3C Assay for Interleukin-1 alpha (IL1a) Biomarker Activity (AID 2283016). The conditions noted are these: primary human bronchial epithelial cells; actives raise or lower the signal. The method in brief: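 Cultures of primary human bronchial epithelial cells receive test chemical. After 24 h, IL-1a is quantified by ELISA, while parallel wells are fixed in TCA and SRB-stained for total protein. Changes in either direction are fitted relative to DMSO.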

Read-out in assay [5]: Monocyte Chemoattractant Protein-1 (MCP1), CCL2 (gene 6347)
Description: BSK_3C_MCP1: BioMAP Diversity Plus: 3C Assay for Monocyte Chemoattractant Protein-1 (MCP1) Biomarker Activity (AID 2283017). The note with it: primary human endothelial cells (HUVEC); actives raise or lower the signal. In short, it runs like this: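 MCP-1 was measured by ELISA 24 h after dosing in primary HUVEC 3C cultures and fitted in both directions relative to DMSO; cytotoxicity was checked by SRB total-protein staining in parallel wells.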

Read-out in assay [6]: Monocyte Chemoattractant Protein-1 (MCP1), CCL2 (gene 6347)
Description: BSK_4H_MCP1: BioMAP Diversity Plus: 4H Assay for Monocyte Chemoattractant Protein-1 (MCP1) Biomarker Activity (AID 2283018). The conditions noted are these: primary human endothelial cells (HUVEC); actives raise or lower the signal. The method in brief: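 Readout: MCP-1 ELISA on compound-treated HUVEC, sampled 24 h post-dosing. Baseline and negative control DMSO; bidirectional fit. Overt toxicity checked alongside by sulforhodamine B protein staining at time of biomarker measurement.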

Read-out in assay [7]: Human Leukocyte Antigen - DR isotype (HLADR), HLA-DRA (gene 3122)
Kind of assay: BSK_3C_HLADR: BioMAP Diversity Plus: 3C Assay for Human Leukocyte Antigen - DR isotype (HLADR) Biomarker Activity (AID 2283019).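 For outcome: ELISA of cell-surface HLA-DR on HUVEC 24 h after dosing.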 The conditions noted are these: primary human endothelial cells (HUVEC); actives raise or lower the signal. In short, it runs like this: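 Bidirectional fitting against DMSO was applied to the HLA-DR ELISA signal from human umbilical vein endothelial cells, 24 h post-dose. Cytotoxicity came from parallel SRB total-protein staining; 3C proliferation was counted by SRB at 48 h.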

Read-out in assay [8]: Monokine induced gamma interferon (MIG), CXCL9 (gene 4283)
Kind of assay: BSK_3C_MIG: BioMAP Diversity Plus: 3C Assay for Monokine induced gamma interferon (MIG) Biomarker Activity (AID 2283021).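 For AC50: MIG protein level measured by immunoassay in the treated endothelial cultures.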 The note with it: primary human endothelial cells (HUVEC); actives raise or lower the signal. In short, it runs like this: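 After 24 h of treatment, human umbilical vein endothelial cultures (3C system) had their MIG biomarker level determined by ELISA, with DMSO serving as negative control.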

Assay [9] in a line: BSK_3C_SRB: Viability Assessment in the BioMAP Diversity Plus: 3C Assay (AID 2283023).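 Note: fitted both ways against DMSO so a hit may be signal rise or drop.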 The conditions noted are these: primary human endothelial cells (HUVEC). The method in brief:
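Cytotoxicity readout in parallel HUVEC 3C cultures: after 24 h compound exposure, cells fixed with 10% TCA, stained with 0.1% SRB and read at 560 nm. Gain or loss relative to DMSO fitted.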

Read-out in assay [10]: Matrix Metallopeptidase 1 (MMP1), MMP1 (gene 4312)
Kind of assay: BSK_BE3C_MMP1: BioMAP Diversity Plus: BE3C Assay for Matrix Metallopeptidase 1 (MMP1) Biomarker Activity (AID 2283024). The conditions noted are these: primary human bronchial epithelial cells; actives raise or lower the signal. The method in brief: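 Dose cells, wait 24 h, run MMP1 ELISA; cells are human bronchial epithelial primaries. Both increases and decreases relative to DMSO counted.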

A short description of assay [11]: BSK_3C_Vis: BioMAP Diversity Plus: 3C Assay for Morphology Visualization (AID 2283025).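 For AC50: light microscopy image of cell morphology used as background control.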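 Note: fitted both ways so gain or loss versus DMSO counts.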 The note with it: primary human endothelial cells (HUVEC). The method in brief: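 Endothelial cells from human umbilical vein were treated with test chemicals for 24 h and inspected by light microscopy for changes in cell conformation.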
Read-out in assay [12]: Pselectin, SELP (gene 6403)
Kind of assay: BSK_4H_Pselectin: BioMAP Diversity Plus: 4H Assay for Pselectin Biomarker Activity (AID 2283026). The conditions noted are these: primary human endothelial cells (HUVEC); actives raise or lower the signal. In short, it runs like this:
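Human vascular endothelium from umbilical vein; P-selectin measured by ELISA at 24 h post-dose, with cytotoxicity checked by sulforhodamine B total-protein staining in parallel cultures (0.1% SRB after 10% TCA fixation, read at 560 nm).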

Assay [13] in a line: BSK_4H_SRB: Viability Assessment in the BioMAP Diversity Plus: 4H Assay (AID 2283027).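 For AC50: curves fitted both ways versus DMSO so AC50 may be loss or gain.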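 Note: cells exposed to compound for 24 h before staining.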 The conditions noted are these: primary human endothelial cells (HUVEC). In short, it runs like this: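 Human umbilical vein endothelial cells, 24 h after chemical dosing; total protein measured by 0.1% sulforhodamine B staining after 10% TCA fixation, read at 560 nm. Bidirectional fitting against DMSO.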

Assay [14] can be described thus: BSK_BE3C_SRB: Viability Assessment in the BioMAP Diversity Plus: BE3C Assay (AID 2283028).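 For AC50: fitted both ways so AC50 may mark signal gain or loss versus DMSO.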 The conditions noted are these: primary human bronchial epithelial cells. The method in brief:
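Cytotoxicity read-out: SRB (0.1%) staining of TCA-fixed (10%) human lung bronchial epithelial cells, absorbance 560 nm, 24 h post-dosing. Curves fitted both directions relative to DMSO.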

Read-out in assay [15]: Thrombomodulin, THBD (gene 7056)
Kind of assay: BSK_3C_Thrombomodulin: BioMAP Diversity Plus: 3C Assay for Thrombomodulin Biomarker Activity (AID 2283029). The note with it: primary human endothelial cells (HUVEC); actives raise or lower the signal. In short, it runs like this:
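Thrombomodulin ELISA, human primary HUVEC, 24 h post-dose; data fitted in both directions relative to DMSO.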

Read-out in assay [16]: Urokinase-type plasminogen activator receptor (uPAR), PLAUR (gene 5329)
Description: BSK_4H_uPAR: BioMAP Diversity Plus: 4H Assay for Urokinase-type plasminogen activator receptor (uPAR) Biomarker Activity (AID 2283030). The conditions noted are these: primary human endothelial cells (HUVEC); actives raise or lower the signal. The method in brief: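 uPAR level read by ELISA on HUVEC cultures (BioMAP 4H) 24 h post-dosing, analyzed for gain or loss relative to DMSO. Parallel SRB staining assessed overt cytotoxicity.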

Assay [17] addresses human Retinoid X Receptor beta (RXRb), RXRB (gene 6257) (UniProt P28702). Kind of assay: ATG_RXRb_TRANS: Attagene TRANS-FACTORIAL HepG2 Assay for human Retinoid X Receptor beta (RXRb) (AID 2283013; active = hit-call score of the fitted dose curve at least 0.9, where 1 is the maximum). The method in brief: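 Multiplexed TRANS reporter assay in HepG2; 24 h dosing; reporter mRNA by RT-PCR/CE fluorescence; gain-of-signal relative to DMSO.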
For assay [18], the target named is human Thyroid Receptor alpha (THRa1), THRA (gene 7067) (UniProt P10827). Kind of assay: ATG_THRa1_TRANS: Attagene TRANS-FACTORIAL HepG2 Assay for human Thyroid Receptor alpha (THRa1) (AID 2283014; active = hit-call score of the fitted dose curve at least 0.9, where 1 is the maximum). The method in brief: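 Transcripts from GAL4-UAS-driven reporters, measured after 24 h compound exposure by RT-PCR plus capillary electrophoresis of 6-FAM-labeled fragments, were fitted for gain of signal relative to DMSO. Cells: transiently transfected HepG2 expressing NR-Gal4 chimeras.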
human Thyroid Receptor alpha (THRa1), THRA (gene 7067), sequence (P10827 whole entry, looked up, the tested form may be a part): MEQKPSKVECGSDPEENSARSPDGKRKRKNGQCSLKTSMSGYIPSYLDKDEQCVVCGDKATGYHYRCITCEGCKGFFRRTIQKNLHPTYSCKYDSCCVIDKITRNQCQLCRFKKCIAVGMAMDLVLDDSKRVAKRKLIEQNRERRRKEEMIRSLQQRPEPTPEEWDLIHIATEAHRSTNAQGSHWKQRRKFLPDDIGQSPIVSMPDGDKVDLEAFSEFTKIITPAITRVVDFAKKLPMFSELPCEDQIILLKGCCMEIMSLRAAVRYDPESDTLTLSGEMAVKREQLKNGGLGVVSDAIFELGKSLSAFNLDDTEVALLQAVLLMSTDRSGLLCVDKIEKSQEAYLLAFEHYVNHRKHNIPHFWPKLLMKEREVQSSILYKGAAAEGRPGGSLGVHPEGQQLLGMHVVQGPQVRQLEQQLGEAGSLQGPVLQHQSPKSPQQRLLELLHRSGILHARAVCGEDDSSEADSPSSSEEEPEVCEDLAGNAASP

The target of assay [19] is human Vitamin D Receptor (VDR), VDR (gene 7421) (UniProt P11473). Description: ATG_VDR_TRANS: Attagene TRANS-FACTORIAL HepG2 Assay for human Vitamin D Receptor (VDR) (AID 2283022; active = hit-call score of the fitted dose curve at least 0.9, where 1 is the maximum). The method in brief: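 Transactivation by an exogenous VDR-Gal4 chimera in transiently transfected HepG2 cells was measured as reporter transcript level 24 hours after chemical treatment. RT-PCR products were analysed by capillary electrophoresis and fitted in the positive direction relative to DMSO.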
human Vitamin D Receptor (VDR), VDR (gene 7421), sequence (P11473 whole entry, looked up, the tested form may be a part): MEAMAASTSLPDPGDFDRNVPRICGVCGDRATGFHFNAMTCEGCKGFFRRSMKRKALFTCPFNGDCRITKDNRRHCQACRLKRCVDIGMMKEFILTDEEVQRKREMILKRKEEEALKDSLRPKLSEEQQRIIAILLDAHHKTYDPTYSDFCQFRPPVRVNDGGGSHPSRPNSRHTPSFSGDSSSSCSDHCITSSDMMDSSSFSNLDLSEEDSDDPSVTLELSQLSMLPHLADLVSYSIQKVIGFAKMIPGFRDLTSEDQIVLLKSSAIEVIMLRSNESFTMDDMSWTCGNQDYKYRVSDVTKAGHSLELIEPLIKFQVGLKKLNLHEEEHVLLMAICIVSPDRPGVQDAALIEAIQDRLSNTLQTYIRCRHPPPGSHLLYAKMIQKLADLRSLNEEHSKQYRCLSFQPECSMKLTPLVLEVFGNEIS

Inconclusive results are not listed. Calls of active or inactive are those of the source. Rule for the calls, unless noted: active = hit-call score of the fitted dose curve at least 0.9, where 1 is the maximum; inactive = score below 0.9.

E-selectin (Homo sapiens), sequence (P16581 whole entry, looked up): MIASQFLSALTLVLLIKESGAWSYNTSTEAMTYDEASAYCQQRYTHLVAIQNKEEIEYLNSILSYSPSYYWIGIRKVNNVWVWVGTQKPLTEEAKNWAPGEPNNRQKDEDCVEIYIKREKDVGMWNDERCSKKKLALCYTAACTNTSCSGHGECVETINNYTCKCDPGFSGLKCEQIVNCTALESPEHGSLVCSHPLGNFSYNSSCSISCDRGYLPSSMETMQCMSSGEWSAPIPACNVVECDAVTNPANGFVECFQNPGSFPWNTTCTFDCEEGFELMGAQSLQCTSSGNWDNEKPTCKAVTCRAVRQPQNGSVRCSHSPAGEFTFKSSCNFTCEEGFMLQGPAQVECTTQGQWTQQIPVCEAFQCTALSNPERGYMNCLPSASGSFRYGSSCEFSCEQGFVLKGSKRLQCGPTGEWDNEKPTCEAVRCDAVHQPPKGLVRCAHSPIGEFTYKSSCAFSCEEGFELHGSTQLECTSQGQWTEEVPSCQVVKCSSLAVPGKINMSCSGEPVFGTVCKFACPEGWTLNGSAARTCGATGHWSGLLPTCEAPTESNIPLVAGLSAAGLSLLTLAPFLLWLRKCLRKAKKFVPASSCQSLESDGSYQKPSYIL
human RAR-related Orphan Receptor gamma (RORg), RORC (gene 6097), sequence (P51449 whole entry, looked up, the tested form may be a part): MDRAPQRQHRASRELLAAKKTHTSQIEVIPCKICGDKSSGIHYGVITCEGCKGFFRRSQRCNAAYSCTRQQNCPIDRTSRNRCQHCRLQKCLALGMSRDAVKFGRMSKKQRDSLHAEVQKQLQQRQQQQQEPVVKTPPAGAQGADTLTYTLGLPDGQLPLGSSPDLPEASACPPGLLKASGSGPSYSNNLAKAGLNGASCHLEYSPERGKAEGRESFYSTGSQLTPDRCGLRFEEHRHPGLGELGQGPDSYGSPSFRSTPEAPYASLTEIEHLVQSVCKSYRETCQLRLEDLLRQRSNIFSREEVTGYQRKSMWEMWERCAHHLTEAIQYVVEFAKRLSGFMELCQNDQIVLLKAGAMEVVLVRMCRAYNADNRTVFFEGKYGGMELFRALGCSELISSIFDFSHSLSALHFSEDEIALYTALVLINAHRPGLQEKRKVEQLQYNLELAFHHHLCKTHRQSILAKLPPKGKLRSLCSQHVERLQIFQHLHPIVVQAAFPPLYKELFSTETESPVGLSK
human Retinoid X Receptor beta (RXRb), RXRB (gene 6257), sequence (P28702 whole entry, looked up, the tested form may be a part): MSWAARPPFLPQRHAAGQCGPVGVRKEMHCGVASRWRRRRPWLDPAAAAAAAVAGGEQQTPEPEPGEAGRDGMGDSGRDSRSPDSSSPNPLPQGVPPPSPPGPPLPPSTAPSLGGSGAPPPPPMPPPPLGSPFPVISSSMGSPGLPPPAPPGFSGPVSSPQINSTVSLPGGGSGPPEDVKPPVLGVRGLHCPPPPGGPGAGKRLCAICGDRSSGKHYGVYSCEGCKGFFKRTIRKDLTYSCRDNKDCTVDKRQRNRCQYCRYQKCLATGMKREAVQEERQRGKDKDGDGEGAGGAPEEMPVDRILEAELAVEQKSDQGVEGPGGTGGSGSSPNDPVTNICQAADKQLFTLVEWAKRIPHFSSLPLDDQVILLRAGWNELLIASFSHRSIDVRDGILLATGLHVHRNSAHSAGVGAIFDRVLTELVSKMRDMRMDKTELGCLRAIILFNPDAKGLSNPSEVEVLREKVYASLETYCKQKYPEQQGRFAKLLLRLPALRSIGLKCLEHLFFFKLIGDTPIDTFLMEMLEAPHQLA
Retinoic acid receptor RXR-alpha (Homo sapiens), sequence (P19793 whole entry, looked up, the tested form may be a part): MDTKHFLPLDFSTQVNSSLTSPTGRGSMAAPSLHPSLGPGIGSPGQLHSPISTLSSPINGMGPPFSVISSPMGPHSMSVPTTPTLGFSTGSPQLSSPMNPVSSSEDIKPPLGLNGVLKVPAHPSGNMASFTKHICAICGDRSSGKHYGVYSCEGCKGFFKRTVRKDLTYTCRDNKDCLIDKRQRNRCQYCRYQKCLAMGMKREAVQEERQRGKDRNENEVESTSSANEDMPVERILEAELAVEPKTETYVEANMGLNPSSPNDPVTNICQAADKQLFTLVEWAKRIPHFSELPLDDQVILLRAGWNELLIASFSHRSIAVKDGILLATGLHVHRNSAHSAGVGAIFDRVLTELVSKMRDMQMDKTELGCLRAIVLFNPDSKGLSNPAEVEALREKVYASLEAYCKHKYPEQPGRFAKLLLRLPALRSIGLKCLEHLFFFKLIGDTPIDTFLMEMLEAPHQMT

Take `N#Cc1ccc(N(CC(N)=O)CC(F)(F)F)cc1C(F)(F)F`: the call in assay [1], in [2], in [3], in assay [4], in [5] and in [6] was inactive. Also, the result in assay [7], in assay [8], in assay [9], in [10], in assay [11] and in assay [12] was inactive. Also, the outcome in assay [13], in [14], in [15] and in assay [16] was inactive.

Consider `Sc1ccccc1`, for which the result in [1], in assay [17], in assay [18], in assay [3], in assay [4] and in assay [5] was inactive. Besides, the result in [6], in [7], in [8], in assay [19], in [9] and in [10] was inactive. The result in assay [11], in assay [13], in [15] and in [16] was inactive.

For `Nc1ccc(-c2ccc(N)cc2)cc1`, the compound was classed as inactive in assay [2], in [3], in assay [4], in assay [5], in [6] and in assay [7]. Further, the result in assay [8], in assay [19], in assay [9], in assay [10], in [11] and in [13] was inactive. The result in [14], in [15] and in assay [16] was inactive. The AC50 in [17] is 27.5 µM (active).

In the case of `CC(C)(c1ccccc1)c1ccc(O)cc1`, the call in assay [2], in assay [18], in [19], in assay [10] and in [15] was inactive. Further, the AC50 in [17] was 9.21 µM (active) [middle of 4 runs]; in assay [3], 34.7 µM (active); in assay [4], 32.2 µM (active); in assay [5], 39.3 µM (active); in assay [6], 20 µM (active); in assay [7], 39 µM (active). Further, the AC50 in assay [8] is 39.1 µM (active); in assay [9] it was 30.2 µM (active); in assay [11], 37.5 µM (active); in assay [13], 30.5 µM (active); in [16], 32 µM (active).

On to `CN(C)c1nc(=O)n(C2CCCCC2)c(=O)n1C`, for which the outcome in assay [2], in assay [17], in assay [3], in assay [4], in assay [5] and in assay [6] was inactive. For the same compound, the outcome in assay [7], in [8], in assay [9], in [10], in [11] and in assay [13] was inactive. For the same compound, the result in assay [14], in [15] and in assay [16] was inactive.

In the case of `Clc1ccc(C(Cl)(Cl)Cl)cc1`, the compound was classed as inactive in assay [2], in [17], in assay [18], in assay [3], in assay [4] and in [5]. In addition, the result in [6], in assay [7], in assay [8], in assay [9], in [10] and in assay [11] was inactive. Moreover, the result in [12], in assay [13], in [15] and in [16] was inactive.

Regarding `CCCCCCCCCc1ccc(O)cc1`, the call in [2], in assay [18], in [19] and in assay [15] was inactive. Also, the AC50 in [3] is 14.3 µM (active); in assay [4], 17.3 µM (active); in assay [5], 14.6 µM (active); in [6] it was 12.3 µM (active); in assay [7], 14.1 µM (active); in assay [8], 16.4 µM (active). Also, the AC50 in assay [9] is 15.5 µM (active); in assay [10], 16.7 µM (active); in [11], 38.7 µM (active); in assay [13], 14.9 µM (active); in [14] it was 15.1 µM (active); in [16] it was 16.9 µM (active).

As a reminder, the AC50 is the midpoint of the concentration-response curve, whichever way the signal moves.
